# Screening data: PubChem, National Center for Advancing Translational Sciences (NCATS)
# BAZ2B inh – blocks human BAZ2B; actives 4.4% (n = 360,000); Potency, µM (series often up to 114 µM), inactives show at the highest dose activity change, negative = inhibition, hits mostly inhibitors; Q9UIF8; AID 504333; AlphaScreen BAZ2B-H3K14Ac peptide displacement; also: potency is read from the fitted curve at half-maximal effect; % is scaled to controls: 0 for no effect and ±100 for the full control effect; nearly all actives have a fitted effect of over 60% in size
#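 AlphaScreen displacement of biotin-H3(5-23)K14Ac peptide (50 nM final) from BAZ2B (50 nM final) in PBS pH 7.4, 0.01% Tween-20; complex preformed 30 min RT, then compounds (top 110 uM) 30 min RT, beads 20 min dark.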
# HP1b chromo inh – blocks HP1-beta chromodomain binding to methylated histone tails. actives 0.56% (n = 390,000). Potency, µM (doses to about 114 µM), without a hit: at the top dose activity change, negative = inhibition, usual class: inhibitors. AlphaScreen HP1-beta / biotin-H3K9me3 peptide binding. P83916. AID 540317; also: potency is read from the fitted curve at half-maximal effect; nearly all actives have a fitted effect of over 70% in size
#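 AlphaScreen: HP1-beta (50 nM) preformed 30 min with biotin-H3(1-18)K9me3 peptide (50 nM) in PBS pH 7.4, 0.01% Tween-20. Compound added for 30 min at RT, then streptavidin donor/nickel chelate acceptor beads (10 ug/mL) for 30 min.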
# JMJD2A Tudor – blocks the human JMJD2A Tudor domain; actives 4.4% (n = 390,000); O75164; AID 504339; Potency, µM (titrated, usually from 114 µM), for inactives: top-dose activity change, negative = inhibition, usual class: inhibitors; AlphaScreen JMJD2A-Tudor / H3K4me3 peptide binding; also: potency is read from the fitted curve at half-maximal effect; % is scaled to controls: 0 for no effect and ±100 for the full control effect; nearly all actives have a fitted effect of over 50% in size
# CtBP-E1A blk – blocks the CtBP interaction with E1A | activity change, % (no concentration beside the values) | actives 0.49% (n = 340,000) | AID 651724 | AlphaScreen GST-E1A/His-CtBP binding, 1536-well; stronger effect = lower value; in the data active = activity change below about -65%; inconclusive = mostly about -30% to -63%; also: % is scaled to controls: 0 for no effect and ±100 for the full control effect
#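 Homogeneous bead-based format: GST-tagged E1A captured on glutathione donor beads, His-tagged CtBP on nickel acceptor beads; compounds precede bead addition by 2 h at 37 °C.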
# Six1-Eya2 blk – blocks human Six1 binding to Eya2. AID 651725. actives 0.56% (n = 360,000). activity change, % (no concentration beside the values). AlphaScreen GST-Six1/His-Eya2 binding, biochemical; stronger effect = lower value; in the data active = activity change below about -65%; inconclusive = mostly about -30% to -63%; also: % is scaled to controls: 0 for no effect and ±100 for the full control effect
# Target sequence (O00167 whole entry, looked up): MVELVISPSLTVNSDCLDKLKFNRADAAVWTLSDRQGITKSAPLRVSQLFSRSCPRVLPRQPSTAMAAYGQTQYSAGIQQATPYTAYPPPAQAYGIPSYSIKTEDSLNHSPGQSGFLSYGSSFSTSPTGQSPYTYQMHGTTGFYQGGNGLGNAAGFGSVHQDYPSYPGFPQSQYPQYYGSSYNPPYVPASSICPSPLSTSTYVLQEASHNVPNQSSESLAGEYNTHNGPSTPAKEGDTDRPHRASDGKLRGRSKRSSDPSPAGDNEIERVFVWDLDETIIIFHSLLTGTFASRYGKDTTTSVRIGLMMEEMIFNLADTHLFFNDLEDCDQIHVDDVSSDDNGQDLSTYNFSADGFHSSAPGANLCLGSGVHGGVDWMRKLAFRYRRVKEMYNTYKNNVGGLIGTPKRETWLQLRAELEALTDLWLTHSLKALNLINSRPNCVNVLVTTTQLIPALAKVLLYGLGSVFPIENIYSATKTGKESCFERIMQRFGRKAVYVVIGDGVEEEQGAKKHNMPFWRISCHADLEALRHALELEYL
# Target sequence (Q15475 whole entry, looked up): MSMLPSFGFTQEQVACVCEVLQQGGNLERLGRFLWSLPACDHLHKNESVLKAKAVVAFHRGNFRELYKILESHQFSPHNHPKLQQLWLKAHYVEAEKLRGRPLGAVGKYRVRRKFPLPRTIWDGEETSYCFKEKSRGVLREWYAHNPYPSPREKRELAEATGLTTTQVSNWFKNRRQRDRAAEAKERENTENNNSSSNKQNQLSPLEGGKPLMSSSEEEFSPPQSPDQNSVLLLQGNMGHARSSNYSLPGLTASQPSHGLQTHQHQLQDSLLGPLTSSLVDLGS
#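 AlphaScreen with GST-Six1 and His-Eya2 (5X mix: 250 nM and 500 nM), glutathione donor and nickel acceptor beads; buffer 50 mM Tris pH 8.0, 300 mM NaCl, 1 mM TCEP; 1 h at 37 C in the dark.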
# G9a inh – G9a (human) methyltransferase inhibition | Q96KQ7 | G9a H3K9 monomethylation, AlphaScreen, 2 h | Potency, µM (top dose mostly 102 µM), for inactives: top-dose activity, negative = inhibition, usual class: inhibitors | actives 8.8% (n = 350,000) | AID 504332; also: potency is read from the fitted curve at half-maximal effect; % is scaled to controls: 0 for no effect and ±100 for the full control effect; nearly all actives have a fitted effect of over 75% in size
#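 Enzyme 20 nM + cpd, 15 min RT; add b-H3K9 pep 500 nM / SAM 20 uM; 2 h RT; anti-H3K9me1 Ab 0.5 ug/mL + SA donor / anti-rabbit acceptor beads 20 ug/mL each, 10 min; AlphaScreen read.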
# * = called active by the depositor; ? = inconclusive; . = no result shown; [ ] = dose if it differs, or a comment. Most compounds without a hit are left out; they make up all but 10% or so of the library. Unless noted, calls follow the shape of the dose curve; as a rule, active = well fitted inhibition curve with a large enough effect; inconclusive = small, poorly fitted or top-dose-only effect; inactive = no such curve, though single readings can be large or run the other way.
SMILES,BAZ2B inh,HP1b chromo inh,JMJD2A Tudor,CtBP-E1A blk,Six1-Eya2 blk,G9a inh
CCCCn1c(-c2ccc(OC(F)F)cc2)nc2c1c(=O)[nH]c(=O)n2CC(C)C,24.1%,38.3%,-5.5%,8.5,-0.6,50.1µM*
O=C1N=c2ccc(Br)cc2=C1c1sc(=O)[nH]c1O,?,.,.,.,.,44.7µM*
CC(=O)Nc1ccc(CN2CCCN(C)CC2)cc1,?,?,22.4µM*,.,-1.5,20µM*
CCCCNc1nc(CC(C)=O)ns1,3.1%,28.4%,-14.4%,7.0,-0.8,-19.0%
CCS(=O)(=O)c1oc(-c2ccc(F)cc2)nc1S(=O)(=O)c1ccc(Br)cc1,-16.7%,78.9%,-1.4%,.,.,?
COCCNC(=O)CSc1nc(-c2cc(OC)c(OC)c(OC)c2)[nH]c1-c1ccc(Cl)cc1,?,-24.0%,?,.,.,-25.3%[59 µM]
O=C(O)c1ccc(Nc2nc(-c3ccccc3)nc3ccccc23)cc1,4.6%,31.3%,39.8µM*,.,?,?
CCN(c1ccc(NC(=O)c2ccc(Cl)nc2)cc1)C(C)C,?,29.4%,-14.8%,11.8,-13.2,22.4µM*
C=CCSc1nc2sc(C)c(C)c2c(=O)n1CC=C,96.6%,186.5%,57.6%,11.8,12.5,5.62µM*
Cn1c(SCC(=O)N2CCOCC2)nnc1-c1ccncc1,6.9%,7.4%,0.7%,-6.7,-5.5,-11.8%[59 µM]
NS(=O)(=O)c1ccc(NC(=S)NC(=O)c2ccco2)cc1,-20.2%,5.6%,25.1µM*,19.3,-0.4,56.2µM*
COc1ccc(-c2nc(C)c(C(C)=O)n2O)cc1[N+](=O)[O-],-16.4%,36.8%,-25.6%,10.4,0.4,56.2µM*
CCC1(CC)Cc2ccccc2C(=C(C#N)C#N)N1,-2.7%,53.0%,-2.9%,-1.3,-2.3,13.5%[59 µM]
Cc1ccc(S(=O)(=O)N[C@H](C(=O)Oc2ccc3c(C(F)(F)F)cc(=O)oc3c2)c2ccccc2)cc1,7.3%,31.1%,28.2µM*,-11.1,1.8,3.55µM*
Cc1ccc(NC(=O)CSc2nc(=O)n(CCN(C)C)c3c2CCCC3)cc1Cl,-5.7%,-0.2%,-21.6%,-11.4,-5.5,?
CC(C)(C)OC(=O)CC(=O)NNC(=O)c1nc2ccccc2[nH]1,.,.,-32.2%,.,.,.
CC1CCc2nc3ncn(Cc4ccc(Cl)cc4)c(=O)c3cc2C1 (centres undefined),2.0%,23.6%[57 µM],-0.6%,.,.,-1.8%[59 µM]
O=C(Nc1ccccc1C(=O)Nc1ccc(Br)cn1)c1cccc([N+](=O)[O-])c1,-11.7%,37.5%,-6.1%,.,-4.2,.
O=C(Nc1ccccc1Cl)c1ccc(F)c(S(=O)(=O)NCc2ccc(Cl)c(Cl)c2)c1,10.0%,28.4%,-7.6%,.,.,3.2%[59 µM]
CCc1c(C(C)S(=O)(=O)c2ccc(C)cc2)[nH]c(=O)n1-c1ccc(C)cc1 (centres undefined),-21.0%,23.8%,-28.8%,7.8,16.7,8.91µM*
CC(C)N=c1scc(-c2ccco2)n1/N=C/c1ccc(O)c(O)c1,31.6µM*,?,39.8µM*,?,?,?
CCn1c(CCNC(=O)c2ccc(C)cc2)n[nH]c1=S,8.7%,-37.9%,6.31µM*,-15.8,-7.0,?
COc1ccc(CCN2C(=O)C=CC2=O)cc1OC,.,?,31.6µM*,-2.7,-7.1,.
[N-]=[N+]=CC(=O)CCCN1C(=O)c2ccccc2C1=O,11.9%,18.1%,-4.6%[57.1 µM],8.9,5.0,5.7%[59 µM]
Cc1cc(C)c(OCCOCCN2CCN(C)CC2)c(Cl)c1,31.6µM*,?,1.58µM*,11.6,-4.8,3.55µM*
CSCC[C@H](NC(=O)[C@@H]1Cc2ccccc2CN1)C(=O)NC1CCCC1,-19.8%,20.0%,-0.4%,7.1,3.9,.
N=c1c2c(ncn1CCN1CCOCC1)Oc1ccc3ccccc3c1C2c1ccccc1 (centres undefined),-36.7%,24.9%,-18.4%,-2.3,8.2,?
